# From PubChem BioAssay
# CtBP-E1A inh – qHTS Assay for Inhibitors of the CtBP/E1A Interaction. CtBP / adenovirus E1A interaction (AlphaScreen). AlphaScreen GST-E1A/His-CtBP binding, 1536-well; hits give low values. activity change, % (test concentration not listed). hit rate 0.49% among 340,000; in the data active = activity change below about -65%; inconclusive = mostly about -30% to -63%; note: % is set by controls: 0 for no effect and ±100 for the full control effect
#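 Protein mix (5X: 125 nM each GST-E1A, His-CtBP) was incubated with pinned compound 2 h at 37 deg C in dark, in 50 mM Tris pH 8.0 buffer with 300 mM NaCl. Glutathione donor and nickel acceptor beads followed; AlphaScreen signal read after 1 h.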
# Mito fusion act – qHTS Assay for Small Molecule Inhibitors of Mitochondrial Division or Activators of Mitochondrial Fusion; S. cerevisiae fusion-defective mutant growth rescue, CellTiterGlo 48 h; hit rate 0.23% among 320,000; Potency, µM (series often up to 46.1 µM), without a hit: at the highest dose growth rescue (activation), actives largely listed as activators; note: potency is the fitted concentration of half-maximal effect; % of control where 0% means no effect; nearly all actives have a fitted effect of over 45% in size
#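 Yeast fusion mutant, YPEG (non-fermentable carbon), compound, 48 h at 37C non-permissive; CellTiterGlo added, 10 min RT, luminescence read. Rescued growth = division inhibition.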
# uPA surface inh – qHTS for Inhibitors of Cell Surface uPA Generation; cell surface uPA generation assay, qHTS; Potency, µM (top dose mostly 38.3 µM), for the others: top-dose activity change, negative = inhibition, usual class: inhibitors; hit rate 0.31% among 330,000; AID 540303, 2011; active = well fitted inhibition curve with a large enough effect; inconclusive = small, poorly fitted or top-dose-only effect; inactive = no such curve, though single readings can be large or run the other way; tested in mouse RAW 264.7 cells; note: potency is the fitted concentration of half-maximal effect; % is set by controls: 0 for no effect and ±100 for the full control effect; nearly all actives have a fitted effect of over 55% in size
# MBNL1 CUG block – qHTS Assay for Inhibitors of MBNL1-poly(CUG) RNA binding | TR-FRET MBNL1-His/biotin-(CUG)12 binding, 665/545 ratio | Potency, µM (top dose mostly 57.5 µM), without a hit: at the highest dose activity change, negative = inhibition, hits mostly inhibitors | Muscleblind-like protein 1 (Homo sapiens), Q9NR56 | hit rate 0.036% among 280,000; active = well fitted inhibition curve with a large enough effect in the signal ratio, with a control signal flat, not every such curve was filed as active; inconclusive = small, poorly fitted or top-dose-only effect, or effect the other way, or a change in a side signal; inactive = no such curve, though single readings can be large or run the other way; the % refers to the signal ratio; note: potency is the fitted concentration of half-maximal effect; % is set by controls: 0 for no effect and ±100 for the full control effect
#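 Ratiometric TR-FRET (665 over 545 nm, excitation 340 nm) tracks disruption of MBNL1-His/biotin-(CUG)12 complex after 60 min at room temperature, with compounds at 92 nM to 58 uM final.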
# Six1-Eya2 inh – qHTS Assay for Inhibitors of the Six1/Eya2 Interaction | Homeobox protein SIX1 (Homo sapiens) + Protein phosphatase EYA2 (Homo sapiens), … | AlphaScreen GST-Six1/His-Eya2 binding, biochemical; hits give low values | activity change, % (concentration not given with the values) | hit rate 0.56% among 360,000; in the data active = activity change below about -65%; inconclusive = mostly about -30% to -63%; note: % is set by controls: 0 for no effect and ±100 for the full control effect
# Target sequence (O00167 whole entry, looked up): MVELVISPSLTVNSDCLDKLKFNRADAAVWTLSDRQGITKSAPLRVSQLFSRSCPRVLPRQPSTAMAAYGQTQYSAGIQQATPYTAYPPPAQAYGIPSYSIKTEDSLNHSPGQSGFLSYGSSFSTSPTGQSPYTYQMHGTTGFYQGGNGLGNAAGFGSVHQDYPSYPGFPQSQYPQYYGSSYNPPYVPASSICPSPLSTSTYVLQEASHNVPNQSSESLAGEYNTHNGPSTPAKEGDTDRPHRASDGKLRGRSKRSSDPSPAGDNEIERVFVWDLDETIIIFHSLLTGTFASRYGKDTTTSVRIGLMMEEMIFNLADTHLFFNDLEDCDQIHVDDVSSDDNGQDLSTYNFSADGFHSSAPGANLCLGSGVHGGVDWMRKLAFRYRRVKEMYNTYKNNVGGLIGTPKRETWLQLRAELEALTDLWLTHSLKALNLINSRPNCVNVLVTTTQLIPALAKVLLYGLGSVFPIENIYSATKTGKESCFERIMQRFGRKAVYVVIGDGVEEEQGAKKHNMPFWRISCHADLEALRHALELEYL
# Target sequence (Q15475 whole entry, looked up): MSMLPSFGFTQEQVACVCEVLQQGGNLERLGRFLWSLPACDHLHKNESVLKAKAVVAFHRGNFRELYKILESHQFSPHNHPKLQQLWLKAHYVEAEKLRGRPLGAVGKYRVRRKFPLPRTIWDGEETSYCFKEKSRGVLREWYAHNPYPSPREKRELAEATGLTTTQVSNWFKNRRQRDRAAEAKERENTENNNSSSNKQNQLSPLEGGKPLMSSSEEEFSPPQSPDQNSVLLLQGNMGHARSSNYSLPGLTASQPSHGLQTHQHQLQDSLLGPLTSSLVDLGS
#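 Homogeneous AlphaScreen proximity assay pairing GST-Six1 with His-tagged Eya2 (added as 5X mix: 250 nM and 500 nM) in 50 mM Tris pH 8.0, 300 mM NaCl, 1 mM TCEP. Glutathione donor and nickel acceptor beads; 1 h, 37 °C, dark.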
# MBNL1-CUG FRET – qHTS Assay for Inhibitors of MBNL1-poly(CUG) RNA binding: Initial hit validation from the primary screen. hit rate 50% among 140. Potency, µM (doses to about 57.6 µM), for the others: top-dose activity change, negative = inhibition, actives largely listed as inhibitors. TR-FRET MBNL1-His / biotin-(CUG)12 binding, 60 min. AID 493199, 2011. shares compounds with MBNL1 CUG block
# MBNL1-CUG Alpha – qHTS Assay for Inhibitors of MBNL1-poly(CUG) RNA binding: Initial hit validation in AlphaScreen assay for MBNL1-(CUG)12 binding | hit rate 30% among 140 | Potency, µM (highest dose often 57.7 µM), inactives show top-dose activity, negative = inhibition, most hits filed as inhibitors | AlphaScreen MBNL1-His / biotin-(CUG)12 binding | AID 493205, 2011 | shares compounds with MBNL1 CUG block
# Menin-MLL HTRF – qHTS Assay for Inhibitors of MBNL1-poly(CUG) RNA binding: Counterscreen HTRF assay. shares compounds with MBNL1 CUG block. His-Menin/biotin-MLL peptide TR-FRET counterscreen. Potency, µM (top dose mostly 57.6 µM), for the others: top-dose activity, negative = inhibition, usual class: inhibitors. hit rate 20% among 120. AID 651843, 2012
# * hit, by the source's call; ? = inconclusive; . = no result given. Sampled rows, rich in hits. Any-hit rate of the full collection: about 1.1%. Unless noted, calls come from the whole dose curve; as a rule, active = well fitted curve in the direction sought with a large enough effect; inconclusive = small, poorly fitted or top-dose-only effect, or another doubt; inactive = no such curve, though single readings can be large; an effect the other way counts as inactive or inconclusive.
SMILES,CtBP-E1A inh,Mito fusion act,uPA surface inh,MBNL1 CUG block,Six1-Eya2 inh,MBNL1-CUG FRET,MBNL1-CUG Alpha,Menin-MLL HTRF
Cc1cccc2cccnc12,4,-11%,-8%,.,7,.,.,.
NCCCC(N)CC(=O)NCC1NC(=O)C(CO)NC(=O)C(N)CNC(=O)C(C2CCN=C(N)N2)NC(=O)/C(=C/NC(N)=O)NC1=O (stereo not given),.,.,.,.,.,-1%,-7%,.
CCC(CC)NC(=O)Nc1ccc(F)c(Cl)c1,-5,-9%,-5%,40µM*,0,?,4%,-23%
CCCCC[C@H](O)/C=C/[C@@H]1[C@@H](C/C=C\CCCC(=O)OC)[C@@H](O)C[C@H]1O,12,2%,-4%,.,-18,?,10µM*,2%
CC(C)c1ccc(/C=N/NC(=O)c2cccc(S(=O)(=O)N3CCOCC3)c2)cc1,2,-2%,-3%,-5%,11,.,.,.
